From the supplement of paper PMC6555819

Tests used:
Assay in all cases: PBM binding z-score (relative to random genomic background probes); higher = stronger binding; sequences stand for … in GC…GCGATTGACAGCGTAGAATGAAGG
[1] = test system: RARb homodimer (NR concentration 270 nM)
Procedure, shortened: (§1)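 Binding buffer was PBS pH 7.4 with 2% milk, 0.02% Triton X-100, 1 mM DTT, 0.2 mg/mL BSA and 0.4 mg/ml salmon testes DNA. In it, ligand-free nuclear receptor dimers were incubated 1 h on custom Agilent 4×180K protein-binding microarrays carrying double-stranded probes. Antibodies against each partner (one per run) detected binding, and z-scores were calculated against random background probes after regression normalization of scanned fluorescence.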

[2] = test system: RARg:RXRa (NR concentration 270 nM, RXRa partner concentration 90 nM)
Procedure, shortened: as §1

[3] = test system: RARg homodimer (NR concentration 270 nM)
Procedure, shortened: as §1

[4] = test system: RXRa DBDmut IVT, anti-RXR (DBD mutation: RXRa K156A/R161A, NR concentration 90 nM)
Procedure, shortened: as §1

[5] = test system: RXRa homodimer (NR concentration 180 nM)
Procedure, shortened: as §1

[6] = test system: THRa:RXRa (NR concentration 90 nM, RXRa partner concentration 90 nM)
Procedure, shortened: as §1

[7] = test system: THRa homodimer (NR concentration 90 nM)
Procedure, shortened: as §1

[8] = test system: VDR homodimer (NR concentration 270 nM)
Procedure, shortened: as §1

Sequence | PBM binding z-score [1] | PBM binding z-score [2] | PBM binding z-score [3] | PBM binding z-score [4] | PBM binding z-score [5] | PBM binding z-score [6] | PBM binding z-score [7] | PBM binding z-score [8]
ATCTCTAGGTAAAGTACAGTGAAAGATCGATAGA | 0.302 | 0.498 | 0.733 | 0.55 | 0.366 | 0.609 | 0.162 | 0.488
TAGCCTAGGTCAGATCGGGCCAGAATACGCTATA | 1.78 | 2.58 | 2.95 | -0.569 | 1.29 | 4.06 | -0.133 | -0.288
ATCGAAAGGTGGAAGGTGAGTATACCCACCCGAA | 0.363 | 0.767 | 0.717 | -1.21 | 1.12 | 0.406 | -0.497 | 0.146
TTACCAAGTTGAAGGTCGTTGATCCCTCTGTAGA | 1.15 | 0.339 | 0.342 | 1.07 | 1.2 | 1.26 | 0.0178 | 1.49
TCTCGGAGGACACGAAAGGTCAGAGATCGACATC | 4.63 | 5.05 | 5.73 | 1.17 | 4.6 | 3.87 | 1.53 | 1.12
TAGCCTAGGTCAGGTCGGGCCAGTATACGCTATA | 2.67 | 2.95 | 4.12 | -0.81 | 1.62 | 3.92 | 0.761 | 0.0294
AGAACGAGGGCAATAAGTTGATAGCACGGGTGGC | 1.11 | 1.23 | 1.56 | 1.9 | 0.767 | 0.873 | -0.185 | 2.26
CCAGACAGGTAAAAGGTAACTCAGTCTGGTACGC | 0.19 | 0.33 | 0.29 | -0.178 | 1.09 | 0.372 | -0.238 | 0.202
ATATGTAGTTTACATCCGGGTCATTCAGGCTATG | 2.34 | 1.83 | 1.44 | 1.58 | 2.1 | 3.2 | 2.74 | 2.82
TCTATTAGTTGAAGGGCAACGGACGAGTCCGTTT | 1.19 | 0.697 | 0.572 | 1.53 | 0.756 | 0.343 | 0.0596 | 1.98
GCGATTGGGGCAAAGCAGGTTACCATAAGGTTGG | 1.1 | 0.454 | 0.635 | 0.0691 | 0.619 | 3.01 | 0.281 | 0.0482
TCGAGTAGGTTAGTCGTGGCATTCAGCCAACATA | -0.359 | -0.49 | -0.451 | -0.0351 | -0.388 | -0.461 | -1.11 | -0.659
ACTATTAGTTGACTTAGGACAACCGATACGACGC | 0.766 | 0.732 | 1.04 | 0.853 | 0.557 | 2.12 | 1.88 | 0.342
TGAATGAGGTTAAAAATCAGGGAACGTGGCGTCG | 0.129 | 1.38 | 0.835 | 1.26 | 2.24 | 1.67 | -0.0675 | 0.4
TATTGTAGATCAACAGGAGGTTAAGAAAGATCGA | 0.682 | 1 | 0.791 | -0.715 | 0.924 | 1.23 | -0.471 | 0.107
ATCGAAAGGTCGTGAGGTGAGTGTACAGAAAGGC | 3.06 | 4.52 | 4.11 | 1.26 | 5.06 | 3.48 | 1.71 | 1.41
AGAACGAGGGCAAGCTGAGTTGATAGCAGAGTAG | 1.06 | 1.53 | 1.97 | 2.1 | 0.964 | 1.35 | -0.471 | 1.36
AGTCAAAGTTCACTAAGTAACGTAAGATTCAGCT | 3.31 | 4.63 | 5.16 | 4.1 | 3.9 | 1.55 | -0.0534 | 3.4
TCATATAGGTAAAGGGTGAAAGTCGGTGTGGTAA | 1.59 | 1.09 | 0.514 | 1.84 | 2.24 | 1.19 | 0.771 | 0.649

Sequence | PBM binding z-score [1] | PBM binding z-score [2] | PBM binding z-score [3] | PBM binding z-score [4] | PBM binding z-score [5] | PBM binding z-score [6] | PBM binding z-score [7] | PBM binding z-score [8]
CTACCAAGGTGAACAAGGTCTTTGATTACTATTC | 1.24 | 0.878 | 0.946 | 0.886 | 0.789 | 2.52 | 1.42 | 0.414
CCAGACAGATGAGAAGGTAACTCAGCCTCGATTA | -0.0918 | 0.0576 | 0.416 | 0.092 | 0.0859 | 0.0683 | 0.259 | 0.296
CAAACTAGGCCACCGGAAGGTCAAAGTCCGCATG | 4.21 | 4.82 | 4.07 | 0.796 | 4.1 | 2.93 | 1.18 | 2.29
AGTGAAAGTTCATCTAGGTAACGTAAGATATGCT | 3.66 | 5.08 | 5.81 | 4.66 | 4.44 | 3 | 0.263 | 5.43
AGTCAAGGTTCATCTAGGTAACGTAAGATATGCT | 2.09 | 3.09 | 2.93 | 4.77 | 3.54 | 3 | 0.474 | 5.03
CGAACTAGGTCATGGACAGGACAGTGAATAGTAA | 2.93 | 5.08 | 4.95 | 1.42 | 3.41 | 3.13 | 0.909 | 0.49
ACTAGCAGGTCAAGTTTGGGTCACTCAAACAAAG | 4.03 | 7.23 | 5.73 | 2.25 | 4.85 | 4.38 | 1.93 | 2.13
AGTATGAGGTTACCAAAGATCAGGGAAACGCTTG | 1.09 | 2.17 | 1.83 | 0.98 | 2.63 | 2.87 | 0.98 | 0.48
GCGACTGGGGCAACAGCAGGTTACCATAACTTAA | 0.882 | 0.815 | 0.776 | -0.15 | 0.454 | 1.67 | -0.275 | -0.281
AGAATGCGGTTATTAAGATCAGGGAATTGCGGTC | -0.19 | -0.0734 | 0.152 | -0.072 | -0.0867 | -0.0645 | -0.416 | -0.264
CCTAGCAGGCCAGGGTCTCTCAAGCATTTCGCTT | -0.597 | -0.659 | -0.606 | -0.912 | -0.675 | -0.53 | -0.611 | -0.871
CCGAGTAGATTATGGGGCATTCAGGCAACGGTGA | 0.0129 | -0.113 | 0.0692 | 0.349 | -0.0432 | 0.271 | -0.141 | -0.481
CCAGACGGGTGAAAGGTAACTCAGTCTGGTACGC | 0.112 | 0.694 | 0.136 | -0.879 | 1.81 | 0.461 | -0.444 | -0.582
TCTAGCAGGCCCGAGGGTCACTCAAGAGGTACGG | 2.43 | 2.27 | 1.72 | 0.126 | 2.42 | 1.67 | -0.376 | 0.268
CGAAGTAGGTCAAGGACAGTGAATCTCCGCACGC | 3.17 | 3.94 | 4.66 | 1.45 | 2.92 | 3.07 | 1.51 | 0.462
TAGCCTAGGTCATTCAGGGGCCAGTCTAGAAAGC | 3.1 | 5.97 | 4.33 | 1.66 | 2.98 | 3.27 | 0.478 | 1.43
CAAACTAGGCCACGAAAGGTCAAAGTCGAATGAC | 4.95 | 6.06 | 5.76 | 1.47 | 6.58 | 4.26 | 0.939 | 2.37
AGAATGAGGTTACCAAAGATCAGGAAAACGCTTG | 0.544 | 2.13 | 1.58 | 1.15 | 2.56 | 2.88 | 0.443 | 0.0267
GCAGACAGGTTAAACGCAGGTAACTCAGGGTGGC | 0.331 | 1.81 | 0.406 | -0.0571 | 1.54 | 2.06 | -0.519 | -0.623

Sequence | PBM binding z-score [1] | PBM binding z-score [2] | PBM binding z-score [3] | PBM binding z-score [4] | PBM binding z-score [5] | PBM binding z-score [6] | PBM binding z-score [7] | PBM binding z-score [8]
TCGAGTAGGTTTGTCGGGGCATTCAGCCAACATA | 0.429 | -0.206 | -0.592 | 0.805 | -0.149 | 0.462 | 0.392 | 0.461
GCTAGCAGGCCATTTGGGCCACTCAATGACGGGC | -0.576 | -0.489 | 0.0153 | -0.353 | -0.706 | -0.537 | -1.01 | -0.669
GGAACGAGGACAAGTTGATAGCAGAGTTTGATGG | 0.51 | 0.796 | 1.26 | 1.62 | 0.0511 | 2.53 | 1.58 | 0.892
TAGCCTAGGTCATTCCGGGGCCAGTATAGAAAGC | 3.12 | 5.28 | 4.24 | 1.28 | 2.66 | 3.63 | 0.929 | 1.46
TATAGCAGGCCAGAGGGTCACTCAAGAGGTACGG | 2.58 | 2.61 | 2.09 | -1 | 2.67 | 1.76 | -0.288 | 0.651
GCTGCTAGGTCAGGTTGATCAGCTAACGGGTACG | 2.24 | 2.65 | 3.71 | 0.558 | 1.14 | 1.73 | 0.499 | 0.442
GCTAGTTGGTCAGTAAAAGCTCACACACCGGTCG | 0.375 | -0.0691 | 0.0188 | 0.421 | -0.0351 | -0.374 | -0.166 | -0.217
CCGACTGGGGCAAAGGTTGCCATACTCAGTACGA | 0.697 | 1.32 | 0.395 | -0.142 | 1.32 | 0.333 | -0.54 | 0.111
TAGCCTAGGTCATGTGCCAGTATACCACGCGAAC | 2.84 | 3.83 | 4.32 | 1.26 | 3.14 | 2.91 | 1.55 | 0.739
TATCCAGGGTCAAAGGCCAGAGTACGAATGTCGA | 3.6 | 5.88 | 5.26 | 2.94 | 7.51 | 3.75 | 1.3 | 3.46
GCGACTGGTGCATCAGCAGGTTACCATAACTTAA | 0.107 | -0.0711 | -0.351 | -0.127 | -0.12 | 0.163 | -0.356 | -0.21
TCGAGTAGCTTACCAATGGGGCATTCAGCTTTCT | -0.454 | -0.745 | -0.826 | 0.345 | -0.307 | -1.44 | -0.855 | -0.692
CCTACTGGGCTAAAAAGGTCATTGATGCCGATAA | 4.14 | 4.08 | 3.54 | 0.543 | 4.39 | 3.01 | 0.22 | 2.22
CCTTACGGGTCACTCCAGGCTATAGCATCGGAGT | 2.51 | 4.03 | 4.09 | 0.95 | 4.01 | 4.23 | -0.482 | 0.841
GCGACTGGGGCAAAGCAGGTTATCATAAGGTTGG | 0.97 | 0.559 | 0.655 | -0.0158 | 0.368 | 2.9 | 0.0261 | -0.46
TCTATTAGTTGATTAGGCCAACCGAAACAGCGGA | 0.54 | 0.339 | 0.554 | 1.35 | 0.635 | 0.691 | 0.713 | 0.253
TCATATACGTAAATGCTAGGTGAAAGTCCGATCT | 0.562 | 0.251 | 0.209 | 1.77 | 0.598 | 0.97 | 0.696 | 0.147
TAGCCTAGGTCATGGGCCAGTATCCCACGCGAAC | 2.76 | 4 | 4.2 | -0.01 | 3.19 | 3.18 | 1.65 | 0.301
TCTGCTAGGTAAACGATGGTCAGCTAATCTGCTA | -0.48 | -0.193 | -0.441 | -0.148 | 0.132 | -0.11 | -1.01 | -0.963
